Structures are written as SMILES.

In assay [1] the test system is Human papillomavirus type 1a protein E7 (residues 44-93). As to the kind of experiment: HPV1a E7 fragment binders on microarrays, primary screen, biochemical, small-molecule microarray, residues 44-93, 635 nm fluorescence (AID 1108).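 Note: E7 fragment applied at 1 µg/mL in TBST for 1 h at 4 C; score combines spot fluorescence with its signal to noise ratio.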 To be noted: small-molecule microarray binding, fluorescence 635 nm; higher = more signal.
The nature of assay [2]: modulators of HCV replicon luciferase signal, primary screen, HCV replication inhibitor project, Huh7 cells, luciferase reporter (AID 1109).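 Note: huh7 hepatoma cells harbouring a luciferase neomycin HCV replicon reporter; luciferase luminescence as measure of HCV replicon replication; test concentration not given here.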 To be noted: 48 h, higher = more signal.
The target of assay [3] is Left-right determination factor 2 (Homo sapiens) (UniProt O00292). As to the kind of experiment: LEFTY2 binders on small-molecule microarrays, primary screen, biochemical, small-molecule microarray, 635 nm fluorescence scan (AID 1110). The conditions noted are these: LEFTY2 binding, higher = more signal.
Assay [4] addresses Calmodulin-1 (Homo sapiens) (UniProt P0DP23). As to the kind of experiment: CALM1 binders on microarrays, EGTA buffer, profiling panel, biochemical, small-molecule microarray, Cy5-labelled CALM1 (AID 1111).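 Note: labelled calmodulin applied in Tris saline Tween buffer holding calcium plus EGTA and DTT.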 The conditions noted are these: Cy5-CALM1 binding fluorescence, higher = more signal.
Assay [5] has the same target. The assay can be described thus: calcium-bound CALM1 binders on microarrays, profiling panel, artefact control for SMM control-protein annotation, biochemical, small-molecule microarray, Cy5-labelled CALM1, plus calcium (AID 1112).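 Note: score merges spot fluorescence with signal to noise from triplicate slides.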 The conditions noted are these: Cy5-CALM1 binding fluorescence, higher = more signal.
The nature of assay [6]: small-molecule microarray binders of probe aWnt5a, primary screen, biochemical, biotinylated probe, 635/667 nm fluorescence (AID 1113).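 Note: score merges 667 nm fluorescence intensity with signal-to-noise per printed feature.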 The conditions noted are these: higher = more signal.
A short description of assay [7]: small-molecule microarray binders of probe aShh, primary screen, biochemical, biotinylated probe, 635/667 nm fluorescence (AID 1114).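 Note: probe is biotin-labelled aShh protein from a stem cell growth factor screen; measures binding of labelled protein to compounds printed on the slide; score merges feature fluorescence at 667 nm with signal-to-noise.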 The conditions noted are these: higher = more signal.
Assay [8] in a line: small-molecule microarray binders of probe aNog, primary screen, biochemical, biotinylated probe, 635/667 nm fluorescence (AID 1115).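 Note: probe is biotinylated aNog protein used at 0.15 µg/mL for 1 h at 4 C; z-score combines 667 nm fluorescence of each spot with its signal to noise.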 To be noted: higher = more signal.
Assay [9] has as its target Torsin-1A-interacting protein 1 (Homo sapiens) (UniProt Q5JTV8). As to the kind of experiment: LAP1 binders from COS7 cell lysate, primary screen, small-molecule microarray, 635/667 nm fluorescence (AID 1116). The conditions noted are these: COS7-hLAP1 lysate binding, 635 nm fluorescence, higher = more signal.
The target in assay [10] is Alpha-bungarotoxin (Bungarus multicinctus) (UniProt P60615). The assay can be described thus: alpha-bungarotoxin binders on microarray, profiling panel, artefact control for SMM control protein annotation, biochemical, small-molecule microarray, Alexa647 label, 635/667 nm fluorescence (AID 1117). To be noted: alpha-BTX-A647 binding fluorescence, higher = more signal.
Sequence of Alpha-bungarotoxin (Bungarus multicinctus) (P60615 whole entry, looked up): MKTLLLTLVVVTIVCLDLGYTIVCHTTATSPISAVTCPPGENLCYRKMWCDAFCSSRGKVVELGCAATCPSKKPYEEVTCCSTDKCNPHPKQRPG

Sequence of Left-right determination factor 2 (Homo sapiens) (O00292 whole entry, looked up): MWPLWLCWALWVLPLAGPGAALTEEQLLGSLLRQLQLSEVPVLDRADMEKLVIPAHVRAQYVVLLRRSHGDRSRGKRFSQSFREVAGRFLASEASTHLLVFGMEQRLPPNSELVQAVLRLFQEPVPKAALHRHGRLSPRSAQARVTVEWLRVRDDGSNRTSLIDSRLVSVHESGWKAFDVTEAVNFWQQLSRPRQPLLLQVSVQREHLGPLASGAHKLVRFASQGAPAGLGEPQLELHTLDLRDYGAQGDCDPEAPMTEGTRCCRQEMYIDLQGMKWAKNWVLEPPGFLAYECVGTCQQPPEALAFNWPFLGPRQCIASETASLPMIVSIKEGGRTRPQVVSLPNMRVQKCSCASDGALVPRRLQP
Sequence of Torsin-1A-interacting protein 1 (Homo sapiens) (Q5JTV8 whole entry, looked up): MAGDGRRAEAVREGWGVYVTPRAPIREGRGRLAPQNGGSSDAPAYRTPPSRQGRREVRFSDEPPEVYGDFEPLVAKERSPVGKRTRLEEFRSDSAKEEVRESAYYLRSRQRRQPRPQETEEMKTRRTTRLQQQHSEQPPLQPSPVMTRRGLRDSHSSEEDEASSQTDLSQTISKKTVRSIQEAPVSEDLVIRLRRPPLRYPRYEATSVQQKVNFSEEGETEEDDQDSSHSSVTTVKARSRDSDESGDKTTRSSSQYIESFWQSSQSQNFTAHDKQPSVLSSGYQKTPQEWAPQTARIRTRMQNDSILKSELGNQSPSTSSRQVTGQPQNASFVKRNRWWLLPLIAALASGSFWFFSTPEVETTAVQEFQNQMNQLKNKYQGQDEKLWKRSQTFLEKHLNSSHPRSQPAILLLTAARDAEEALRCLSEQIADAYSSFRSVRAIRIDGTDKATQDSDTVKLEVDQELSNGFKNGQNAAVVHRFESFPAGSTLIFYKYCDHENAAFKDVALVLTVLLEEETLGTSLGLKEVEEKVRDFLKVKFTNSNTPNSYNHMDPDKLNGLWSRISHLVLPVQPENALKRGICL

In the case of `CCCC=C(CCC)[C@@H](NS(=O)(=O)CC12CCC(CC1=O)C2(C)C)c1ccc(C(=O)OC)cc1` (stereo not given in full), the composite z-score is 1.33 in assay [1]; 0.306 in assay [3]; -0.057 in assay [4]; -0.654 in assay [5]; -0.165 in [6]; -0.373 in assay [7]. Also, the composite z-score was -0.289 in assay [8], 0.159 in assay [9] and -0.362 in assay [10]. For the same molecule, the z-score in [2] was -0.197.

As for `O=C(NCCN1CCOCC1)[C@@H]1c2ccccc2C(=O)N(C2Cc3ccccc3C2)[C@H]1c1ccc(CO)cc1`, the composite z-score in [1] was 1.4; in assay [3], -1.57; in assay [4], -0.472; in assay [5], -0.301; in [6] it was -0.23; in assay [7], -0.13. The values for the composite z-score in assay [8], in assay [9] and in assay [10] were -0.447, 0.554 and 0.776, respectively. The z-score in assay [2] is -1.42.

As for `CO[C@H]1O[C@H](CO)[C@@H](OC(=O)CCc2ccccc2)[C@@H]2OC(=O)[C@@H](Cc3ccccc3)C/C=C/C[C@H](Cc3ccccc3)C(=O)O[C@@H]12`, the composite z-score in assay [1] is 1.3; in assay [3] it was 0.0673; in [4], 0.485; in assay [5], 0.0529; in assay [6], -0.0802; in [7], 0.772. Further, the composite z-score in assay [8] was 0.156; in [9], -0.161; in [10] it was 1.29. Also, the z-score in assay [2] is -1.97.

Turning to `CCCC#C[Si](O[C@H](CC)c1cn([C@H](C)c2ccccc2)nn1)(C(C)C)C(C)C`, the composite z-score in assay [1] is 0.691; in assay [3], 0.3; in assay [4], -0.155; in assay [5], -0.157; in assay [6], -0.124; in assay [7] it was 0.275. For the same molecule, the figures for the composite z-score in assay [8], in assay [9] and in assay [10] were 0.341, 1.54 and 0.709, respectively. Also, in assay [2], the z-score was -0.133.

With `CCCCCCc1nc(Cc2cc(OC)c(OC)c(OC)c2)cc2c1[Si](C(C)C)(C(C)C)OC2`, the composite z-score is -0.457 in [1]; 0.186 in assay [3]; -0.112 in [4]; -0.302 in assay [5]; -0.0462 in assay [6]; -0.214 in assay [7]. The composite z-score in assay [8] is -0.174; in [9], -0.136; in assay [10], -0.0869. Besides, the z-score in assay [2] is -1.96.

As for `C=CC[C@@]1(C(=O)NCCCOC)N=C(c2ccc(OCCCO)cc2)O[C@@H]1c1ccccc1`, the composite z-score in assay [1] was 1.06; in assay [3], -0.526; in assay [4] it was 1.94; in assay [5], 0.626; in assay [6] it was 0.155; in assay [7] it was -0.102. For the same molecule, the composite z-score in assay [8] is 0.365; in assay [9] it was 2.89; in [10], -0.146. For the same molecule, the z-score in assay [2] is -0.449.

For `C[N+](C)(C)CCCC[C@@H]1NC(=O)[C@@H]2C[C@H](C(=O)NCCCCCCN)[C@H](c3cccc(OCCO)c3)N2C1=O`, the composite z-score was 0.896 in [1]; 0.676 in [3]; 2.6 in assay [4]; 1.48 in assay [5]; 0.095 in assay [6]; 1.45 in [7]. Besides, the composite z-score in assay [8] is 0.662; in [9], 2.55; in [10], 1.9. Further, in assay [2], the z-score is -0.0759.

Take `CCCCCN1CC=CC23O[C@@H]4C=CCCOC(=O)C4[C@H]2C(=O)N(CCCCCCO)[C@@H]3C1=O` (stereo not given in full): the composite z-score in assay [1] was 0.521; in [3], -0.287; in assay [4] it was -0.711; in assay [5], -0.533; in assay [6] it was -0.168; in [7] it was -0.0769. The composite z-score in [8] was -0.316; in assay [9] it was 0.564; in assay [10], -0.675. This molecule had a z-score in assay [2] of 0.525.

Regarding `COc1ccc([Si](C)(C)[C@@H]2[C@@H](CCO)O[C@]3(C(=O)N(Cc4ccccc4)c4ccc(NC(=O)[C@H](C)O)cc43)[C@H]2C)cc1`, the composite z-score was 1.35 in [1]; 0.387 in assay [3]; 1.46 in assay [4]; -0.153 in assay [5]; 0.0559 in [6]; -0.0738 in assay [7]. For the same molecule, the results for the composite z-score in assay [8], in assay [9] and in assay [10] were -0.0428, 1.5 and 0.484, respectively. Besides, in [2], the z-score was -5.08.

Take `COc1cc(C(O)C2C=CC3C(=O)N(C)C(=O)C3N2Nc2ccccc2)cc(OC)c1OC` (stereo not given): the composite z-score in assay [1] was 0.1; in [3] it was -0.129; in assay [4], 1.8; in assay [5], 0.661; in assay [6], 0.233; in [7] it was 0.0725. The composite z-score in assay [8] was 2.22; in assay [9], 1.3; in assay [10] it was 0.469. For the same molecule, the z-score in [2] is 0.461.

For `C=C(/C(=C/C[C@H](OC(C)=O)c1ccc(CO)o1)c1cnc2ccccc2c1)C(C)C`, the composite z-score in assay [1] is 1.43; in assay [3], 0.552; in [4], 1.4; in assay [5] it was -0.24; in assay [6], -0.0643; in [7] it was 0.149. Also, the composite z-score in assay [8] stood at 0.33; in assay [9] it was 1.07; in assay [10] it was 2.15. Further, the z-score in [2] was -2.23.

As for `C=CCN1C(=O)[C@]2(CCC(=O)OC(C)(C)C)N=C(c3ccc(OCCCO)cc3)O[C@@H]2c2ccccc21`, the composite z-score in [1] is 0.841; in [3], 0.272; in assay [4], 1.23; in assay [5], -0.0414; in assay [6], -0.0441; in assay [7] it was 0.131. Also, the results for the composite z-score in assay [8], in assay [9] and in assay [10] were -0.292, 0.423 and 1.38, respectively. The z-score in assay [2] was -2.91.

On to `COCCCNC(=O)[C@@H]1c2ccccc2C(=O)N(C(C)C)[C@H]1c1ccc(CO)cc1`, for which the composite z-score in [1] is -1.72; in [3] it was 0.0506; in assay [4], 0.355; in assay [5] it was 0.254; in assay [6], -0.0828; in [7], -0.221. The figures for the composite z-score in assay [8], in assay [9] and in assay [10] were -0.1, 0.846 and 0.886, respectively. The z-score in [2] was -0.183.

These data come from PubChem BioAssay.
